Common to all, as to assay: NCI-60 one-dose screen, 48 h (100 = growth as untreated, 0 = no growth, -100 = all killed)
Assay [1] concerns A549/ATCC NSCLC. Particulars: 10 µM unless noted.
The subject of assay [2] is K-562 leukemia. Particulars: 10 µM unless noted.
For assay [3], the system named is SF-295 CNS. Particulars: 10 µM unless noted.
The test system of assay [4] is SF-539 CNS. Particulars: 10 µM unless noted.
In assay [5] the test system is UACC-257 melanoma. Particulars: 10 µM unless noted.
The test system of assay [6] is HCT-15 colon. Particulars: 10 µM.
In assay [7] the test system is HT29 colon. Particulars: 10 µM unless noted.
Assay [8] concerns SNB-75 CNS. Particulars: 10 µM unless noted.
Assay [9] has as its system PC-3 prostate. Particulars: 10 µM unless noted.
Assay [10] has as its system SK-MEL-5 melanoma. Particulars: 10 µM unless noted.
Assay [11] deals with SK-MEL-2 melanoma. Particulars: 10 µM unless noted.
The subject of assay [12] is A498 renal. Particulars: 10 µM unless noted.
The test system of assay [13] is HL-60(TB) leukemia. Particulars: 10 µM unless noted.
Assay [14] has as its system OVCAR-8 ovarian. Particulars: 10 µM unless noted.
Assay [15] relates to OVCAR-4 ovarian. Particulars: 10 µM unless noted.
Assay [16] concerns IGROV1 ovarian. Particulars: 10 µM.
Assay [17] has as its system HS 578T breast. Particulars: 10 µM unless noted.
For assay [18], the system named is T-47D breast. Particulars: 10 µM unless noted.
Assay [19] deals with HCC-2998 colon. Particulars: 10 µM unless noted.
For assay [20], the system named is ACHN renal. Particulars: 10 µM unless noted.

The panel holds about 83,000 compounds, 20% with a hit somewhere; the sample as a whole holds those more often.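 For each line, cells grew in 96-well plates with the test compound present at a single concentration for 48 hours.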 Unmarked numbers belong to inactive results. The source made the active and inactive calls. Rule for the calls: active = growth percent below 10; inactive = the rest.

For the molecule `CCCCCCCCCCOc1ccc(C(=O)Oc2ccc(CSP3(=O)OCC4OC(n5ccc(=O)[nH]c5=O)C(F)C4OP(=O)(O)OCC4OC(n5cnc6c(N)ncnc65)C(F)C4O3)cc2)cc1` (stereo not given), the growth was 85.9% in assay [1]; 66.1% in assay [2]; 105% in [3]; 23.1% in [4]; 21.3% in [5]; 105% in assay [6]. Further, the growth in assay [7] was 79.3%; in [8] it was 102%; in [9] it was 103%; in assay [10], 111%; in assay [11], 76.3%; in assay [12], 6.69% (active). Besides, the growth was -12.8% (active) in assay [13]; 104% in assay [14]; 58.8% in [15]; 95.3% in [16]; 111% in [17]; 96.4% in [18]. In addition, the growth in assay [19] is 102%.

Take `O=c1[nH]c2cc(Cl)ccc2n1C1CCN(CCCC(c2ccc(F)cc2)c2ccc(F)cc2)CC1`: the growth in assay [2] is -59.9% (active); in [3], -27.6% (active); in assay [4] it was 15.5%; in assay [5] it was -81.4% (active); in assay [6] it was -30.3% (active); in [7], -36.9% (active). In addition, the growth in [8] was 60.7%; in assay [9], 7.82% (active); in assay [10] it was -80.9% (active); in assay [11] it was 16.8%; in assay [20], 48.5%; in assay [12], -90.2% (active). In addition, the growth in assay [13] was -70.7% (active); in [14], -56.7% (active); in assay [15], 56.6%; in assay [17] it was -80.6% (active); in assay [18] it was 41.5%; in [19], -63.4% (active).

On to `COc1cc(N(CCCl)CCCl)ccc1C=Nc1ccccc1C(=O)O`, for which the growth in assay [1] was 92.6%; in assay [2] it was 95%; in [3] it was 98%; in assay [4] it was 102%; in assay [5] it was 91%; in [6], 97.7%. Besides, the growth is 98.2% in assay [7]; 85.8% in assay [8]; 90.3% in assay [9]; 97.4% in assay [10]; 113% in [11]; 97% in assay [20]. In addition, the growth is 66.3% in [12]; 94.8% in assay [13]; 92.9% in assay [14]; 104% in assay [15]; 84.1% in [16]; 81.5% in [17]. Moreover, the growth in assay [18] is 97.6%; in assay [19], 88.2%.

As to `C/C(=C\C(=O)O[C@H]1[C@@H]2[C@H](C)CC[C@H]2[C@]2(C)O[C@@]1(C1CCCCC1)C[C@H]2OC(=O)CO)c1ccccc1`, the growth was 40.8% in assay [1]; 23.2% in [2]; 50.5% in [3]; 77.2% in assay [4]; 44.2% in [5]; 18.7% in assay [6]. For the same molecule, the growth in assay [7] was 9.35% (active); in [8], 68.3%; in [9], 17.9%; in [10], 71.7%; in [11] it was 55.8%; in assay [20], -16.5% (active). Besides, the growth in assay [12] was -83% (active); in assay [13], -27.8% (active); in assay [14] it was 19%; in [15], 38.5%; in assay [16] it was 71.1%; in assay [17], -28.1% (active). For the same molecule, in [19], the growth was 25.9%.

On to `Nc1ccc(N)c2c1Oc1ccccc1O2`, for which the growth is 107% in assay [1]; 92.1% in assay [2]; 101% in assay [3]; 89.1% in assay [4]; 102% in assay [5]; 105% in assay [6]. For the same molecule, the growth was 110% in assay [7]; 108% in [8]; 88% in assay [9]; 72.6% in [10]; 95.9% in [11]; 94.7% in assay [20]. Also, the growth is 92.9% in assay [12]; 69.4% in assay [13]; 97.5% in assay [14]; 110% in assay [15]; 6.91% (active) in assay [16]; 75.2% in assay [17]. Also, the growth in [18] was 98.1%; in assay [19] it was 108%.

For `CO[C@@H]1[C@H](OC(=O)NC(=O)CCl)CC[C@]2(CO2)[C@H]1[C@@]1(C)O[C@@H]1CC=C(C)C`, the growth in assay [1] was 59.1%; in assay [2], 47.2%; in assay [3] it was 75.1%; in assay [4], 87.6%; in assay [5], 44.3%; in assay [6], 30%. The growth is 58.1% in assay [7]; 41.7% in [8]; 20.2% in assay [9]; 55.4% in [10]; 82.3% in [11]; 60.7% in assay [20]. Also, the growth in assay [12] is 103%; in [13], 49.1%; in assay [15], 47.8%; in assay [16], -10.6% (active); in assay [17], 61.2%; in assay [18], 64.6%. Further, the growth in [19] was 80.9%.

On to `Oc1ccc2c3c1O[C@H]1c4[nH]c5ccccc5c4C[C@@]4(O)C(C2)N(CC2CC2)CC[C@]314`, for which the growth was 90% in assay [1]; 77.7% in assay [2]; 98.3% in assay [3]; 103% in [4]; 97.4% in assay [5]; 99.7% in assay [6]. The growth in assay [7] is 83.9%; in assay [8] it was 76.8%; in [9], 88.1%; in [10], 96.4%; in assay [11] it was 90.1%; in assay [20], 89.7%. Besides, the growth in assay [12] is 100%; in [13] it was 98.6%; in assay [14], 93.2%; in assay [15], 96.5%; in assay [16] it was 97.5%; in assay [17], 92.1%. For the same molecule, the growth in assay [18] is 84.8%; in assay [19], 90%.

For `CC[C@H](C)[C@H](NC(=O)Nc1ccccc1)C(=O)N(C)[C@H](C[C@@H](OC(C)=O)c1nc(C(=O)N[C@@H](Cc2ccccc2)C[C@H](C)C(=O)OC)cs1)C(C)C`, the growth in assay [1] was 23.5%; in [2], 15.7%; in assay [3] it was 4.42% (active); in [4], -26.3% (active); in assay [5], 60.6%; in assay [6], 9.43% (active). Further, the growth was -23.1% (active) in assay [7]; 5.16% (active) in assay [8]; 21.6% in [9]; -70.3% (active) in assay [10]; -15% (active) in assay [11]; 25.1% in assay [20]. The growth in [12] is -15.6% (active); in assay [13] it was -17.2% (active); in assay [14], 14.6%; in [15], 31.5%; in [16] it was 22.2%; in assay [17], 5.14% (active). The growth in [18] was 61.6%; in assay [19] it was 18.7%.

For the origin of these results see PubChem BioAssay (NCI).
